Results on twelve molecules are retold here after PubChem BioAssay.

The structures appear in SMILES notation.

Test [1] has as its system Human papillomavirus type 1a protein E7 (residues 44-93). Description: small molecules binding HPV E7 44-93 – biochemical, small-molecule microarray, residues 44-93, 635 nm fluorescence, primary screen (AID 1108).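 Also: E7 fragment applied at 1 µg/mL in TBST for 1 h at 4 C; score combines spot fluorescence with its signal to noise ratio.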 The settings on record: fluorescence 635 nm, higher = more signal.
Test [2] can be described thus: hepatitis C replication reporter changes, two-sided – Huh7 cells, luciferase reporter, HCV replication inhibitor project, primary screen (AID 1109).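 Also: huh7 hepatoma cells harbouring a luciferase neomycin HCV replicon reporter; luciferase luminescence as measure of HCV replicon replication; test concentration not given here.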 The settings on record: Huh7 HCV replicon luciferase reporter, 48 h; higher = more signal.
Test [3] addresses Left-right determination factor 2 (Homo sapiens) (UniProt O00292). Description: small molecules binding LEFTY2 protein – biochemical, small-molecule microarray, 635 nm fluorescence scan, primary screen (AID 1110). Conditions: higher = more signal.
Test [4] addresses Calmodulin-1 (Homo sapiens) (UniProt P0DP23). Description: small molecules binding calmodulin-1 with EGTA – biochemical, small-molecule microarray, Cy5-labelled CALM1, profiling panel (AID 1111).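 Also: labelled calmodulin applied in Tris saline Tween buffer holding calcium plus EGTA and DTT.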 Conditions: Cy5-CALM1 binding fluorescence, higher = more signal.
Test [5] shares this target. Description: small molecules binding Ca-loaded calmodulin-1 – biochemical, small-molecule microarray, Cy5-labelled CALM1, plus calcium, artefact control for SMM control-protein annotation, profiling panel (AID 1112).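 Also: score merges spot fluorescence with signal to noise from triplicate slides.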 The settings on record: Cy5-CALM1 binding fluorescence, higher = more signal.
Test [6] can be described thus: probe aWnt5a binding to arrayed compounds – biochemical, biotinylated probe, 635/667 nm fluorescence, primary screen (AID 1113).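 Also: score merges 667 nm fluorescence intensity with signal-to-noise per printed feature.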 The settings on record: small-molecule microarray, higher = more signal.
Test [7] can be described thus: probe aShh binding to arrayed compounds – biochemical, biotinylated probe, 635/667 nm fluorescence, primary screen (AID 1114).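 Also: probe is biotin-labelled aShh protein from a stem cell growth factor screen; measures binding of labelled protein to compounds printed on the slide; score merges feature fluorescence at 667 nm with signal-to-noise.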 Conditions: small-molecule microarray, higher = more signal.
Test [8] is described as follows: probe aNog binding to arrayed compounds – biochemical, biotinylated probe, 635/667 nm fluorescence, primary screen (AID 1115).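 Also: probe is biotinylated aNog protein used at 0.15 µg/mL for 1 h at 4 C; z-score combines 667 nm fluorescence of each spot with its signal to noise.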 Conditions: small-molecule microarray, higher = more signal.
The target of test [9] is Torsin-1A-interacting protein 1 (Homo sapiens) (UniProt Q5JTV8). Kind of test: compound microarray binding of lysate hLAP1 – cell lysate, small-molecule microarray, COS7 lysate, 635/667 nm fluorescence, primary screen (AID 1116). Conditions: 635 nm fluorescence, higher = more signal.
In test [10] the target is Alpha-bungarotoxin (Bungarus multicinctus) (UniProt P60615). Kind of test: compounds binding labelled alpha-BTX control protein – biochemical, small-molecule microarray, Alexa647 label, 635/667 nm fluorescence, artefact control for SMM control protein annotation, profiling panel (AID 1117). The settings on record: alpha-BTX-A647 binding fluorescence, higher = more signal.
Sequence of Alpha-bungarotoxin (Bungarus multicinctus) (P60615 whole entry, looked up): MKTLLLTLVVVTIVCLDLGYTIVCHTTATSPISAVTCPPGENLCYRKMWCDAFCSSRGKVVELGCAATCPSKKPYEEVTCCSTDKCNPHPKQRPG

Sequence of Left-right determination factor 2 (Homo sapiens) (O00292 whole entry, looked up): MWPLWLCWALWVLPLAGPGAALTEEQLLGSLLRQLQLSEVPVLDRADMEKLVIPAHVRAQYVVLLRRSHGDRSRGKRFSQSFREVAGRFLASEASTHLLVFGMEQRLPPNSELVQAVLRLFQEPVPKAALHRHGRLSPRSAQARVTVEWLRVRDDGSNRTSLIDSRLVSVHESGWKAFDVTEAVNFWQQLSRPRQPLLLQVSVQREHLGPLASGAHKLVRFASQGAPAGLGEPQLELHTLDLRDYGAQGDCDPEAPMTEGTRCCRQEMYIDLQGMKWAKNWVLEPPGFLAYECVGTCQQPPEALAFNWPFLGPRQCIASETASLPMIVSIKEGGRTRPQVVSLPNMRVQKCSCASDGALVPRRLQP
Sequence of Torsin-1A-interacting protein 1 (Homo sapiens) (Q5JTV8 whole entry, looked up): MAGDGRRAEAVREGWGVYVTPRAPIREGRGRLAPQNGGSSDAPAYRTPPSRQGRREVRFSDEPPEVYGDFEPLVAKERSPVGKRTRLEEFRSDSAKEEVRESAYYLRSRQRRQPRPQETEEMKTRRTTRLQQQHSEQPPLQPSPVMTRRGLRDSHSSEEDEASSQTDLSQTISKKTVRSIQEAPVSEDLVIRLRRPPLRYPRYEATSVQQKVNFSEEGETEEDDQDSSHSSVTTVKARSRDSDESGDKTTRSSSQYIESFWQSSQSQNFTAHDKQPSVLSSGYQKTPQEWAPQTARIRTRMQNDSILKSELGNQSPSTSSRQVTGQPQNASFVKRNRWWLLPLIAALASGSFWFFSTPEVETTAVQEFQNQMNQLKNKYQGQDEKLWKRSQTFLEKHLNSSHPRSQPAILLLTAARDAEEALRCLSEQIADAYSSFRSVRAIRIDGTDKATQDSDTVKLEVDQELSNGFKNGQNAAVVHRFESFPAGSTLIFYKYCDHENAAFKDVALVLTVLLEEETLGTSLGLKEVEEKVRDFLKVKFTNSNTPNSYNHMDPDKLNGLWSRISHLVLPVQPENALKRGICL

In the case of `O=C1[C@H]2[C@H]3[C@H](O)[C@H](O)CC(=NOC[C@@H](O)COCc4ccco4)[C@@H]3CC[C@H]2C(=O)N1C[C@@H]1CCCO1`, the composite z-score in [1] was 0.0714; in test [3], 1.11; in test [4], -1.05; in test [5], -1.73; in [6], -0.117; in test [7] it was -0.0553. The figures for the composite z-score in test [8], in [9] and in test [10] were -0.218, 0.3 and -0.075, respectively. This molecule also had a z-score in test [2] of 0.557.

As for `Cc1ccc(S(=O)(=O)N[C@H]2COC(=O)CC=C[C@H](C)[C@@H](NS(=O)(=O)c3ccc(C)cc3)COC(=O)CC=C[C@@H]2C)cc1`, the composite z-score in test [1] was 0.584; in test [3] it was 0.518; in test [4] it was -0.324; in [5], -0.6; in test [6], -0.351; in [7] it was -0.476. Besides, the composite z-score is -0.0381 in test [8], -0.129 in test [9] and 0.149 in test [10]. The molecule also had a z-score in [2] of -0.622.

As for `CC(C)=CCCC(C)=CCON=C1C[C@@H](O)[C@@H](O)[C@@H]2[C@@H]3C(=O)N(C(C)(C)C)C(=O)[C@@H]3CC[C@@H]12`, the composite z-score in test [1] is 0.0739; in test [3] it was 0.542; in test [4], -0.195; in test [5] it was -0.608; in test [6], -0.0203; in test [7] it was -0.0626. The composite z-score in test [8] is -0.116; in [9], 0.1; in [10] it was 0.372. In [2], this molecule displayed a z-score of -0.0781.

Turning to `CCOC(=O)[C@H](CC(C)C)NC(=O)CCC1CC(OC(=O)NCc2cccc3ccccc23)CC2(CCCC(COC(=O)NCCOC)O2)O1` (stereo not given in full), the composite z-score in test [1] is 1.34; in [3] it was 0.629; in [4], -0.24; in test [5] it was -0.418; in test [6], -0.116; in test [7] it was -0.128. For the same molecule, the composite z-score in test [8] was -0.0653; in test [9], 0.481; in test [10], 0.0702. Further, in test [2], the z-score is 0.339.

Turning to `CCOC(=O)[C@H](CC(C)C)NC(=O)CCC1CC(OC(=O)NCCc2ccc(F)cc2)CC2(CCCC(COC(=O)NCCc3ccc(Cl)cc3)O2)O1` (stereo not given in full), the composite z-score in test [1] was 0.585; in [3] it was 0.839; in [4] it was -0.222; in test [5], -0.0499; in test [6], -0.0044; in [7], -0.156. For the same molecule, the composite z-score in test [8] was -0.45; in [9] it was 0.456; in test [10] it was 1.02. For the same molecule, the z-score in test [2] is -1.19.

Regarding `COC(=O)CC=C[C@@H](C)[C@@H](C=NOC[C@@H](O)[C@H]1O[C@@H]2OC(C)(C)O[C@@H]2[C@H]1O)NS(=O)(=O)c1ccc(C)cc1`, the composite z-score in [1] is 0.496; in test [3], 0.417; in test [4] it was 0.0636; in test [5], -0.627; in test [6] it was -0.0882; in test [7], -0.715. Moreover, the composite z-score amounted to 0.0416 in [8], 0.167 in test [9] and 0.101 in test [10]. This molecule also had a z-score in [2] of -0.499.

For the molecule `CCOC(=O)[C@H](Cc1ccccc1)NC(=O)CCC1CC(OC(=O)NCCc2ccc(F)cc2)CC2(CCCC(COC(=O)NCC3CCCCC3)O2)O1` (stereo not given in full), the composite z-score in [1] is 1.38; in test [3], 1.03; in [4], 0.325; in [5], -0.207; in test [6], -0.232; in test [7] it was -0.2. The composite z-score in [8] is -0.273; in [9] it was 0.237; in test [10] it was 0.289. Further, the z-score in [2] is -0.019.

With `O=C1[C@H]2[C@H]3[C@H](O)[C@H](O)CC(=NOCc4ccccc4)[C@@H]3CC[C@H]2C(=O)N1Cc1ccc2c(c1)OCO2`, the composite z-score was 0.0666 in test [1]; 0.517 in [3]; -0.206 in [4]; -0.211 in [5]; -0.091 in [6]; -0.154 in test [7]. In addition, the results for the composite z-score in test [8], in [9] and in test [10] were -0.23, 0.366 and 0.576, respectively. In [2], this molecule displayed a z-score of -0.276.

Regarding `CC(C)=NO[C@H](C)c1cn([C@H](CO)Cc2ccccc2)nn1`, the composite z-score in [1] is 0.216; in test [3], 0.13; in test [4], 0.0595; in [5] it was -0.0004; in [6], 0.0438; in test [7], 0.0121. Moreover, the composite z-score in test [8] is 0.145; in test [9], -0.197; in test [10] it was -0.0691. In test [2], the z-score is -0.463.

As for `CC(CCN1CCCCc2nc(C)c(C)cc21)=NO[C@H](C)c1cn([C@H](CO)Cc2ccccc2)nn1`, the composite z-score was 0.0596 in [1]; 0.708 in [3]; -0.418 in test [4]; -0.763 in test [5]; 0.103 in test [6]; 0.163 in test [7]. In addition, the composite z-score in test [8] was -0.208; in [9], 0.488; in [10], -0.276. In [2], this molecule gave a z-score of -1.13.

On to `O=C1C=C[C@@H](O)[C@@H]2[C@@H]3C(=O)N(C[C@@H]4CCCO4)C(=O)[C@@H]3CC[C@@H]12`, for which the composite z-score in test [1] is 0.0168; in [3] it was 0.449; in test [4], -0.202; in test [5], -0.78; in test [6], -0.124; in [7], 0.111. The composite z-score in [8] was -0.176; in [9], 0.206; in [10], 0.33. The z-score in test [2] was -0.848.

Take `CC(CCN1CCCc2nc(C)c(C)cc21)=NO[C@@H](C)c1cc(-c2c(C)cc(C)cc2C)no1`: the composite z-score in [1] is 0.788; in test [3], 0.231; in test [4] it was 0.446; in test [5], -0.17; in test [6] it was -0.101; in test [7], 0.0952. The composite z-score in [8] is 0.173; in test [9], 0.601; in test [10], 0.494. In test [2], the z-score was -0.414.
